Pf growth 96h – P. falciparum growth inhibition at 96 hours; actives 6.9% (n = 320,000); Potency, µM (series often up to 28.7 µM), most hits filed as inhibitors; P. falciparum luciferase reporter growth, 96 h
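Readout is luminescence from an integrated firefly luciferase in P. falciparum. Red cells, 2% hematocrit and 0.05% parasitemia final, were cultured with compound through two parasite generations (96 hours) at 37 C, 5% CO2.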
SARS PLP yeast – inhibitors of SARS-CoV papain-like protease in yeast. actives 0.19% (n = 330,000). S. cerevisiae expressing SARS-CoV PLpro, growth rescue. Potency, µM (doses to about 32.9 µM), most hits filed as activators; calls by dose curve; further: nearly all actives have a fitted effect of over 55% in size
HCV inh – inhibitors of hepatitis C virus infection. Huh7.5.1 HCVcc-Cre infection, luciferase reporter, 44 h. Potency, µM (doses to about 41.8 µM), actives largely listed as inhibitors. actives 3.4% (n = 340,000)
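Seed cells (1,000/well) for 4 h; treat with compound and infect with HCVcc-Cre, moi about 0.5. Incubate 44 h, then detect luciferase activity.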
Pf growth 48h – P. falciparum growth inhibition at 48 hours (one generation); AID 504832; Potency, µM (top dose mostly 28.7 µM), usual class: inhibitors; actives 5.9% (n = 310,000); P. falciparum luciferase growth in erythrocytes, 48 h
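Growth was read as firefly luciferase luminescence after a 48 h, 37 C, 5% CO2 exposure of compounds to reporter-bearing P. falciparum cultures (0.1% parasitemia, 2% hematocrit final) in Albumax-supplemented RPMI 1640.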
Sm TGR inh – inhibitors of Schistosoma mansoni thioredoxin glutathione reductase; Potency, µM (titrated, usually from 114 µM), actives largely listed as inhibitors; purified TGR, DTNB reduction, TNB absorbance 405 nm; AID 485364; actives 3% (n = 360,000); Q962Y6; further: nearly all actives have a fitted effect of over 60% in size
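First, TGR (20 nM dispensed) and NADPH were mixed with compound. Second, a 15 min room-temperature incubation followed. Third, further NADPH and then DTNB were added to start the reaction. Finally, TNB absorbance was monitored kinetically.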
HCMV antiviral – blocks human cytomegalovirus replication; HFF cells, HCMV-luciferase reporter, 72 h; hits give low values; actives 4.5% (n = 410,000); AID 1259415; activity change, negative = inhibition, % at 57.5 µM; in the data active means activity change below about -60%; inconclusive means no clear call, values can overlap the other calls; inactive means above about -39%
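Two-dose cell screen: HFF monolayers treated with compounds and infected with luciferase-expressing HCMV at 1 PFU/cell, 72 h at 37C, then lysed for luciferase measurement.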
A number is an active result; i = inactive; ? = inconclusive; nt = no result shown; [ ] = dose if it differs, or a comment. Hits are enriched below; roughly 15% of the tested compounds scored in any of these assays. Unless noted, the call rests on the fitted dose curve; in most records, active means well fitted curve in the direction sought with a large enough effect; inconclusive means small, poorly fitted or top-dose-only effect, or another doubt; inactive means no such curve, though single readings can be large; an effect the other way counts as inactive or inconclusive.

SMILES	Pf growth 96h	SARS PLP yeast	HCV inh	Pf growth 48h	Sm TGR inh	HCMV antiviral
CSC1=NS(=O)(=O)c2c(C)nn(C)c2S1	i	i	i	i	?	i
Nc1c(C(=O)NCC2CCCO2)sc2nc3c(c(-c4ccco4)c12)CC/C3=C\c1ccco1 (stereo not given)	?	i	?	?	18µM	?
COc1ccc(NC(=O)COc2nc3ccccc3nc2N2CCOCC2)c(OC)c1	i	i	i	i	i	i
CCCCCC(=O)N1CCN(c2ccc(C(C)=O)cc2F)CC1	7.4µM	i	i	i	i	i
CC(C)c1ccc(C2CC(=O)N3CN(Cc4ccco4)CSC3=C2C#N)cc1 (stereo not given)	?	i	i	?	2.2µM	i
CN1CCN(S(=O)(=O)c2ccc(SCCOc3ccccc3)nc2)CC1	?	i	i	i	i	i
O=C(NCCSCc1ccco1)Nc1ccccc1	i	i	i	i	35µM	i
O=C(c1cc(-c2ccccc2)n[nH]1)N1CCc2c([nH]c3ccccc23)C1c1ccccn1 (stereo not given)	8.3µM	i	?	?	i	i
Cc1ccc(N2NC(=O)/C(=C/c3ccc(-c4ccc(Cl)c(C(=O)O)c4)o3)C2=O)cc1C	i	i	i	i	i	i
COCCCNc1nc(N)c([N+](=O)[O-])c(NCc2ccccc2)n1	?	i	i	?	i	nt
COc1ccc(CC(=O)NCc2ccc(Cl)cc2)cc1S(=O)(=O)N1CCOCC1	?	i	i	?	i	i
CCOC(=O)CN(C(=O)CSc1nnc(-c2cccc(OC)c2)o1)c1ccc(F)cc1	?	?	i	?	i	i
Cc1cc(C)cc(NC(=O)COC(=O)Cn2cnc3c2c(=O)n(C)c(=O)n3C)c1	i	i	i	i	i	i
COc1ccc(CNC(=O)c2cc3c(-c4ccc(Cl)cc4)nn(C)c3s2)cc1	nt	nt	nt	nt	i	i
COc1ccc(-c2ccc(SCC(=O)Nc3cccc(C(C)=O)c3)nn2)cc1OC	?	i	8.91µM	?	i	i
O=C(NCc1ccccc1)C1(CC2CC(c3ccccc3)=NO2)CCNCC1 (stereo not given)	?	i	?	12µM	50µM	i
O=c1oc2cc(OCc3c(F)cccc3Cl)ccc2cc1-c1ccccn1	?	i	i	i	i	i
COc1cccc(CNC(=O)Cc2csc3ccccc23)c1OC	nt	nt	nt	nt	i	i
Cc1ccc(C2=Nc3ccccc3N(CC(=O)NCc3ccc(F)cc3)C(=O)C2)cc1C	nt	nt	nt	nt	i	i
Cc1cccc(OCc2n(CC(=O)OC3CC(C)CCC3C(C)C)c3ccccc3[n+]2C)c1 (stereo not given)	i	i	i	2.3µM	i	nt
COc1ccc(O)c(/C=N/NC(=O)c2ccc(N3CCCC3=O)cc2)c1	i	i	11.2µM	?	i	?
CC(NC(=O)C1CCCN1C(=O)OCc1ccccc1)c1ccccc1 (stereo not given)	?	i	i	i	i	i
O=C(Nc1ccc2c(c1)OCO2)c1csc([C@H]2C[C@H](O)[C@@H](CO)O2)n1	nt	nt	nt	nt	nt	-97
CCOc1ccc(C(C)(C)C)cc1S(=O)(=O)N1CC(C)OC(C)C1 (stereo not given)	nt	i	i	12µM	i	i
C=CCn1c(SCc2cc(=O)n3ccsc3n2)nc2scc(C3CC3)c2c1=O	4.1µM	i	?	?	i	i
SMILES	Pf growth 96h	SARS PLP yeast	HCV inh	Pf growth 48h	Sm TGR inh	HCMV antiviral
COc1ccc(C2=NOC(CNC(N)=S)C2)cc1 (stereo not given)	2.6µM	i	i	i	i	i
O=C(c1cc(Cl)ccc1OCc1ccccc1)N1CCOCC1	i	i	i	i	i	i
CC1=C(C(=O)OC2CCCCCC2)C(c2ccc(C)o2)C2=C(CCCC2=O)N1 (stereo not given)	i	i	?	?	?	?
O=C(C1CCC1)N1CCc2cc(S(=O)(=O)Nc3ccc4c(c3)OCO4)ccc21	i	i	?	?	i	-72
O=C1CCCN1CCCN1CC(C(=O)N(CCO)Cc2ccccc2)CCC1=O (stereo not given)	?	i	i	i	i	i
CCOC(=O)c1nnn(-c2nonc2-n2cccc2)c1CN1CCC(C)CC1	i	i	i	?	i	?
O=C(CSC1CS(=O)(=O)c2cc([N+](=O)[O-])ccc21)NNC(=O)c1ccc(Cl)cc1 (stereo not given)	?	i	i	i	16µM	i
COCCNC(=O)CCCn1c(SCc2ccccc2C)nc2c(sc3ccccc32)c1=O	nt	nt	nt	nt	i	?
COc1cc2oc(=O)c(CC(=O)N3CCCCC3)c(C)c2cc1OC	nt	nt	nt	nt	i	i
CC(C)(C)CC(=O)NCC(c1ccc2c(c1)OCO2)N1CCOCC1 (stereo not given)	nt	nt	nt	nt	i	i
Cc1c(C(=O)OCC(=O)NCC2CCCO2)cccc1[N+](=O)[O-] (stereo not given)	i	i	i	i	i	i
CN(C(=O)c1ccc(NC(=O)Cc2ccc(NC(=O)C3CCCN(C(=O)CCc4ccccc4)C3)cc2)cc1)C1CC1 (stereo not given)	?	i	14.1µM	13.1µM	i	-86.4
Cc1ccc(CN2C(=O)C(C)Nc3ncnc(N4CCOCC4)c32)cc1 (stereo not given)	11.7µM	i	i	10.4µM	i	i
CCC(=O)c1ccc(N2CCOCC2)c(F)c1	nt	nt	i	nt	nt	i
O=C(C1=C[C@@H](c2ccc3c(c2)OCO3)C[C@@H](OCCCCO)O1)N1CCN(Cc2ccc3c(c2)OCO3)CC1	10µM	i	0.56µM	?	i	i
Cc1cccc2c1NC(=O)C2(c1ccc(O)cc1)c1ccc(O)cc1	i	i	i	?	i	i
CCOc1ccc(CCNC(=O)COC(=O)c2cccc(S(=O)(=O)N3CCOCC3)c2)cc1OCC	?	i	i	9.28µM	i	i
Cc1ccc2cc(C=C(C#N)C#N)c(N3CCCCC3)nc2c1	i	i	?	i	3.16µM	i
COc1ccc(C(C#N)CC(=O)c2ccc(OC)c(OCc3ccccc3)c2)cc1OC (stereo not given)	nt	nt	nt	nt	nt	-70
CCOC(=O)c1cnc2c(N=Nc3cccc(Cl)c3)c(N)nn2c1N	0.657µM	i	nt	i	i	i
COc1cccc(/C=C/c2nc(C#N)c(N3CCN(C)CC3)o2)c1	nt	nt	nt	nt	i	i
CC(=O)c1ccccc1C(=O)N1CCCC(C(=O)c2ccc(C(F)(F)F)cc2)C1 (stereo not given)	i	i	i	i	40µM	i
COc1ccc(NC(C)C(=O)N/N=C/c2ccccc2OCc2ccc(Br)cc2)cc1 (stereo not given)	i	i	?	9.3µM	i	i
NC(=O)C1CN(C(=O)c2nn(Cc3ccccc3)c(=O)c3ccccc23)c2ccccc2O1 (stereo not given)	?	i	i	?	i	i
CSc1ccc(CNC(=O)CN2C(=O)C3CCCCN3c3ccc(C(=O)N4CCCC4)cc32)cc1 (stereo not given)	nt	nt	nt	nt	i	i

Bioassay records from PubChem BioAssay.
